# Experimental data from the supplement of paper PMC7724964.
# T1: PLEK 120-231 DEP (domain begin residue: 120, domain end residue: 231), P08567
# T1 chain: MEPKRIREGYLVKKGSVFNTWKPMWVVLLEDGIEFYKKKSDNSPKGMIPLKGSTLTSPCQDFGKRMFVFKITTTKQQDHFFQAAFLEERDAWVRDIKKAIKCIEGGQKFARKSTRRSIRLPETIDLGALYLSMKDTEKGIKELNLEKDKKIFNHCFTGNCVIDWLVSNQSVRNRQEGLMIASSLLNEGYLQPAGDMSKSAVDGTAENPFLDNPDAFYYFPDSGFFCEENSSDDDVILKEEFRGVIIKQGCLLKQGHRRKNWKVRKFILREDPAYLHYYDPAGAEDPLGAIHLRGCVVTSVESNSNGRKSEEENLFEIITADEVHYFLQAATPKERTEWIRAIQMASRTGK
# T2: RALA 11-183 Ras (domain begin residue: 11, domain end residue: 183), P11233
# T2 chain: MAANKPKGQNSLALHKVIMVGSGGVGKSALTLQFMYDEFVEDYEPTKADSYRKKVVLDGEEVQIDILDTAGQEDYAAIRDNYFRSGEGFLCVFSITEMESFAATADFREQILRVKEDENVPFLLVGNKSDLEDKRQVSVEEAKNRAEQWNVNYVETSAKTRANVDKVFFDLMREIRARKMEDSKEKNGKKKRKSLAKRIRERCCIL
# T3: PPARG 233-505 Hormone_recep (domain begin residue: 233, domain end residue: 505), P37231
# T3 chain: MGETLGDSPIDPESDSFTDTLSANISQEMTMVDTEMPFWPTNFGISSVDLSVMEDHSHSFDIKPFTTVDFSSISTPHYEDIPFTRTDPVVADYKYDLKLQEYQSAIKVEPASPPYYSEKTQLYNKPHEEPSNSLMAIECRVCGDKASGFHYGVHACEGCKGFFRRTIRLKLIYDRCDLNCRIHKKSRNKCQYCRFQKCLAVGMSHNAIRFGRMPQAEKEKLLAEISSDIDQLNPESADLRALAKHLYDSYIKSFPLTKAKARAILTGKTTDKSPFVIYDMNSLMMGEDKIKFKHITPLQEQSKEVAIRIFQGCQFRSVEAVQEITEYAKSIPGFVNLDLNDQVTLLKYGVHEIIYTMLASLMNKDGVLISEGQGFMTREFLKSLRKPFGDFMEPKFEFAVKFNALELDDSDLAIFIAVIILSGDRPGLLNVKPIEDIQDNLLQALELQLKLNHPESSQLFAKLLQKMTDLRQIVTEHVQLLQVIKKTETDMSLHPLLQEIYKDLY
# T4: RAB5A 15-188 Ras (domain begin residue: 15, domain end residue: 188), P20339
# T4 chain: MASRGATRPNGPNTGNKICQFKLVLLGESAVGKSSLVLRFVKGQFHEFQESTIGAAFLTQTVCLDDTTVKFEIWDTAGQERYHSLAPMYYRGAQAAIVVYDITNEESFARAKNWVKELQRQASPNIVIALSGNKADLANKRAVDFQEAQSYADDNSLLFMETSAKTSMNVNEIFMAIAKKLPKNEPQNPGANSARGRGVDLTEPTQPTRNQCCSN
# T5: PUF60 460-559 RRM_3 (domain begin residue: 460, domain end residue: 559), Q9UHX1
# T5 chain: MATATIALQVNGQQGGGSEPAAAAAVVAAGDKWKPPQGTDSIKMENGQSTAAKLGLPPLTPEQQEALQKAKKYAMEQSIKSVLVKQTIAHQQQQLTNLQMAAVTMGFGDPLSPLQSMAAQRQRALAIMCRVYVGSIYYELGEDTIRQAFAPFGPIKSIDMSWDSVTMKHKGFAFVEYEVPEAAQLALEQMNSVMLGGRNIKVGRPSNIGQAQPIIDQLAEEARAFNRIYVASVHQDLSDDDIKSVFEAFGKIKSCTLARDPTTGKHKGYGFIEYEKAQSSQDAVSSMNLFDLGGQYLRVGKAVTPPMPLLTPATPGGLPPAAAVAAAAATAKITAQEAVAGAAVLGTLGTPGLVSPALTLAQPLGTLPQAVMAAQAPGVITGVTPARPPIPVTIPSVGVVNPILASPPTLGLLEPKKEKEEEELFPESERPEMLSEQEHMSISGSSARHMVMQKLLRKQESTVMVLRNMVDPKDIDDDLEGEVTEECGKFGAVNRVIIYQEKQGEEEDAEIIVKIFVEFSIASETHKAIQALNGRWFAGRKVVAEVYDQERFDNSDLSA
# T6: PPWD1 486-646 Pro_isomerase (domain begin residue: 486, domain end residue: 646), Q96BP3
# T6 chain: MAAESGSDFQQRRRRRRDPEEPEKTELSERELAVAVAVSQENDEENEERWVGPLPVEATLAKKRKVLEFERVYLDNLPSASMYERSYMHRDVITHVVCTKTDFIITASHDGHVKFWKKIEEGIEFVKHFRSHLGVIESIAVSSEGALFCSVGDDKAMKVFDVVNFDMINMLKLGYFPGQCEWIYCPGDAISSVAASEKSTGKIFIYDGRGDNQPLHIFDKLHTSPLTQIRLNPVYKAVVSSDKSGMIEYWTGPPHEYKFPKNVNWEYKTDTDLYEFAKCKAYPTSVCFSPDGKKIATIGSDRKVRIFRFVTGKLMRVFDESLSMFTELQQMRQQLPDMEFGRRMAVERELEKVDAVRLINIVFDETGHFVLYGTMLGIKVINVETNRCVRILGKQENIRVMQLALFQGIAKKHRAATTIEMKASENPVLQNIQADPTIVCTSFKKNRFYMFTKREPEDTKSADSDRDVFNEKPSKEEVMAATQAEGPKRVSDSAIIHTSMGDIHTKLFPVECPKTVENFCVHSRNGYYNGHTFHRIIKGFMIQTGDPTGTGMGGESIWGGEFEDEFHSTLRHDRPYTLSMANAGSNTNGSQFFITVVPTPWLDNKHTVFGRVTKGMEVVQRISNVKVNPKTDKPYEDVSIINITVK
# Molecular target: T1, PLEK 120-231 DEP (domain begin residue: …
# Test: phage ELISA signal ratio (GST-PRM binding over GST background); higher = stronger binding of peptide-phage to the PRM
# How it was run: (§1)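 An M13 phage library with randomized hexadecapeptides on the gene-8 major coat protein, each peptide lacking cysteine and flanked by glycine, was selected for five rounds against human peptide recognition domains fused to the C-terminus of glutathione S-transferase (GST) and expressed in 96-well plates. Approximately 48 clones from rounds 4 and 5 went to phage ELISA. The reported value is the ELISA signal on the GST-domain fusion over the signal on GST alone, and positive clones were sequenced.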
row,Binder,phage ELISA signal ratio
1,FDQLMHEAYTQWQSQQ,31.5
2,WFDEGMWEVINQYNSL,21.9

# Molecular target: T2, RALA 11-183 Ras (domain begin residue: …
# Test: as above
# How it was run: as §1
row,Binder,phage ELISA signal ratio
1,LTHEQMLWQLMDALSE,19.4
2,LYQEVFEYQGWLCMDL,32.5

# Molecular target: PLEK2 238-353 PH (domain begin residue: 238, domain end residue: 353)
# Test: as above
# How it was run: as §1
row,Binder,phage ELISA signal ratio
1,WEDWTYWNDHLHLSPE,8.15
2,LNDHWVAWHLMKNEIQ,14.3
3,DQVLKWNEHWHEWLQA,26.3
4,GPEMWNLHWQDWYNEV,28.3
5,DGKHWADFYSAFPMLA,31.8
6,DHWDAFYTWQKQNYLD,36.8
7,EDVELLNKHWYDWAQV,25
8,TLTATDWWEEWNWGEN,20.9
9,MSGITDWWENPAYWSW,3.86
10,DINVTSDMNQHWMQWS,33.1
11,MHSELNWWEAMQWDSW,4.7
12,MNEHWTEWYWQSQNFV,20.4
13,DFNAHWLEWHAQHVAL,28.5
14,QNDGMDKAWVFWHEPT,20.8
15,SIKHWEQFYASQPPQI,16.2

# Molecular target: PLEK2 123-229 DEP (domain begin residue: 123, domain end residue: 229)
# Test: as above
# How it was run: as §1
row,Binder,phage ELISA signal ratio
1,YLTWWYDPDHPDWATV,6.35
2,EFEMDFWEMWNAWLSQ,14.9
3,WNWENVWWLDQTHPLW,10.1
4,WNWENVWGLDQTHPLW,3.15
5,EIEPWWWDPHHENWAM,7.12
6,PDFWWQQQMADIMQWR,21.4

# Molecular target: PPIE 138-301 Pro_isomerase (domain begin residue: 138, domain end residue: 301), Q9UNP9
# Sequence (Q9UNP9 whole entry): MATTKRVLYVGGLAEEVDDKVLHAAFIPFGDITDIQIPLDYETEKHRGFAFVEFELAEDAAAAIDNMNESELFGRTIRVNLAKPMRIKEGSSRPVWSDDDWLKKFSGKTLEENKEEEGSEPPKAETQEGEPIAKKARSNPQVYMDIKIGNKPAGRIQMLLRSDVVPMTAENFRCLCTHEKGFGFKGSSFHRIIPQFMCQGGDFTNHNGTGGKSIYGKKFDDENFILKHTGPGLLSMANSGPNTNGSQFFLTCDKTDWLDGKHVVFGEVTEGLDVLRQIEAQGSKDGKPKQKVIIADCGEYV
# Test: as above
# How it was run: as §1
row,Binder,phage ELISA signal ratio
1,SDVYGPHAHPVHYQDE,8.93
2,PMTWEMWQIDSAQQTV,8.08
3,HEMFGPQEQSQHMMEW,4.73
4,EPTFGPQPQVFFSTNP,17
5,PLMMPPEPHWVVNLGI,10.5
6,ESWGPMEQHSYTEQTE,5.43
7,VYDFIGPQPQTNMASI,21.8
8,ENHVPWVPEARWTTPQ,7.51

# Molecular target: RANBP1 39-170 Ran_BP1 (domain begin residue: 39, domain end residue: 170), P43487
# Sequence (P43487 whole entry): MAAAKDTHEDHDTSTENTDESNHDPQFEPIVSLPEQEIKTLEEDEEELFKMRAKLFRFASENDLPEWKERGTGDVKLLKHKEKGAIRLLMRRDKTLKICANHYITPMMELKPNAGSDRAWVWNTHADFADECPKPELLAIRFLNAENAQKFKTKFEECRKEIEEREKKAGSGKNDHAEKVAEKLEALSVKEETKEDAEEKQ
# Test: as above
# How it was run: as §1
row,Binder,phage ELISA signal ratio
1,WDMTLPVLTNHELAYL,9.02
2,DHGWWMLNSNFLPVVP,9.28
3,YGMRLPEASQMETWFL,6.18
4,WEHLYPWMIPLPGTGV,6.24
5,WRMELPVQNHMEVMDL,6.12
6,VSDMRGVPDSFMDVWD,5.06
7,WELALPAEHHEHYWSN,4.36
8,WLVPLPWEETWQNMSL,5.79
9,GTEWWQQMALPPDVVV,7.62
10,PTEAEWGIWHDLPDYE,10.1
11,WDVALPQEIVWELADK,7.66

# Molecular target: T3, PPARG 233-505 Hormone_recep (domain …
# Test: as above
# How it was run: as §1
row,Binder,phage ELISA signal ratio
1,LHPMLTDMLAPNHMEV,18.6
2,AEEHSMSLMSLLLAPS,5.77
3,PESWWESWMMDHEWGS,24.5
4,PSEDVSWWWQQHLMDI,17.6
5,QDLESWWWSEHLSNIM,14.3
6,MNHAQIQSPLLWSLLW,11.6

# Molecular target: T4, RAB5A 15-188 Ras (domain begin residue: …
# Test: as above
# How it was run: as §1
row,Binder,phage ELISA signal ratio
1,WDLAEWEMIWQDYMNH,5.62

# Molecular target: T5, PUF60 460-559 RRM_3 (domain begin …
# Test: as above
# How it was run: as §1
row,Binder,phage ELISA signal ratio
1,MNWGEMWDVRDDQVMV,7.64
2,NKWDMEHWDTEYRSPV,4.03
3,SRWDQQPGQWIKLSEN,12
4,TQGKWDMQPTDMHYLS,13.2
5,WSSKWDVIDKDYGIMH,7.28

# Molecular target: T6, PPWD1 486-646 Pro_isomerase (domain …
# Test: as above
# How it was run: as §1
row,Binder,phage ELISA signal ratio
1,AVSWGPQWHDFQWALM,8.34
